# Results: PubChem BioAssay
# A number with no mark means an inactive call. Calls of active or inactive are those of the source.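 Rule for the calls, unless noted: active = mean inhibition above 46.5%, the solvent-only control mean plus 3 SD; inactive = the rest.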
# Tested on: transactivating tegument protein VP16 (Human herpesvirus 1)
# Assay: compounds suppressing VP16-driven luciferase signal – cell-based, luminescence, single concentration, counter-screen for SRC2 inhibitor project (AID 652007; in the data active = inhibition above about 36%)
# Conditions: cell-based VP16 transactivation luciferase reporter, at 8.9 µM, active compounds read high
row,Structure (SMILES),inhibition
1,CC(C)c1cc(CNC(=O)c2ccc(OC3CCN(Cc4ccccn4)CC3)cc2)on1,-9.72%
2,Cc1ccc2c(c1)N(C(=O)CCC(=O)NCCCN1CCN(C)CC1)CC(C)O2 (stereo not given),-11.4%
3,Cc1cc(N)ccc1-n1nc2ccccc2n1,-7.48%
4,CC(=O)c1ccc(OCCCC(=O)Nc2ccc(C)c(S(=O)(=O)N3CCCCC3)c2)cc1,-1.11%
5,Cc1cccc(C)c1NC(=O)C[n+]1cc(-c2ccccc2)n2c1CCC2,-22.3%
6,O=C(Cn1ncc2c([nH]c3ccccc32)c1=O)NCCc1ccccc1,21.4%
7,COC(=O)CCCNC(=O)CCc1nnc(-c2ccc(-c3ccccc3)cc2)o1,34%
8,Cc1ccc2c(c1)sc(=NC(=O)c1cccs1)n2C,-58.3%
9,O=C(N/N=C/c1coc2ccc(Cl)cc2c1=O)c1ccncc1,-13.1%
10,Cc1ccc(NC(=O)Cn2cccc2C2=NC(c3ccccc3)CO2)cc1C (stereo not given),-8.04%
11,CCCN1C(=O)C2C(C(=O)Nc3cccc(OC)c3)C3C=CC2(O3)C1C(=O)NC1CCCCC1 (stereo not given),-13.7%
12,CC(C)N(C(=O)[C@H]1C[C@H](CC(=O)NCCc2ccccn2)C(=O)N2CCc3c([nH]c4cc(-c5ccco5)ccc34)[C@]12C)C(C)C,-4.18%
13,CCOc1ccc(NC(=S)NC(=O)/C=C/c2ccc(OC)cc2)c([N+](=O)[O-])c1,-22.3%
14,CCOC(=O)C1=CCN(S(=O)(=O)c2ccccc2C)C1c1ccc(Cl)c(Cl)c1 (stereo not given),-18.3%
15,O=C(CCCN1C(=O)/C(=C/c2ccc3c(c2)OCO3)SC1=S)Nc1ccc(C(=O)O)cc1,53.6% (active)
16,Cc1ccc(-n2c(C)c([N+](=O)[O-])c3ccc(O)cc32)cc1,2.28%
17,Cc1ccc(CS(=O)(=O)c2ncc(Cl)c(C(=O)Nc3nnc(C(C)C)s3)n2)cc1,27.3%
18,COc1ccccc1N1CCN(C(CNC(=O)c2ccco2)c2cccnc2)CC1 (stereo not given),-7.16%
19,CC(C)CCSc1nc(N)c(C#N)cc1C#N,-75.7%
20,COc1ccc(C(C(=O)NC2CCCC2)n2c(CSCCOc3ccccc3)nc3ccccc32)cc1 (stereo not given),43.5% (active)
21,Cc1nc(SCc2cccc(C(=O)O)c2)nc2c1CCCC2,4.6%
22,Cc1csc(NC(=O)CSc2ccc([N+](=O)[O-])cn2)n1,-0.96%
23,CCNC(=O)COc1ccc(/C=C2\COc3ccccc3C2=O)cc1OC,3.8%
24,COc1ccc(-c2nc(-c3ccccc3)no2)c(OC)c1,3.43%
25,COc1ccccc1C(C)NC(=O)C1CCN(S(=O)(=O)c2cccs2)CC1 (stereo not given),-3.74%

# Molecular target: Nuclear receptor coactivator 2 (Homo sapiens) (UniProt Q15596)
# Assay: inhibition of GAL4-SRC2 driven luciferase expression – cell-based, luminescence, HEK293, triplicate, confirmation (AID 652008);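 note: 0% = DMSO-treated cells and 100% = Gossypol at 36 µM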
# Conditions: HEK293 GAL4-SRC2 luciferase reporter, at 8.9 µM, active compounds read high
# Nuclear receptor coactivator 2 (Homo sapiens), sequence (Q15596 whole entry, looked up, the tested form may be a part): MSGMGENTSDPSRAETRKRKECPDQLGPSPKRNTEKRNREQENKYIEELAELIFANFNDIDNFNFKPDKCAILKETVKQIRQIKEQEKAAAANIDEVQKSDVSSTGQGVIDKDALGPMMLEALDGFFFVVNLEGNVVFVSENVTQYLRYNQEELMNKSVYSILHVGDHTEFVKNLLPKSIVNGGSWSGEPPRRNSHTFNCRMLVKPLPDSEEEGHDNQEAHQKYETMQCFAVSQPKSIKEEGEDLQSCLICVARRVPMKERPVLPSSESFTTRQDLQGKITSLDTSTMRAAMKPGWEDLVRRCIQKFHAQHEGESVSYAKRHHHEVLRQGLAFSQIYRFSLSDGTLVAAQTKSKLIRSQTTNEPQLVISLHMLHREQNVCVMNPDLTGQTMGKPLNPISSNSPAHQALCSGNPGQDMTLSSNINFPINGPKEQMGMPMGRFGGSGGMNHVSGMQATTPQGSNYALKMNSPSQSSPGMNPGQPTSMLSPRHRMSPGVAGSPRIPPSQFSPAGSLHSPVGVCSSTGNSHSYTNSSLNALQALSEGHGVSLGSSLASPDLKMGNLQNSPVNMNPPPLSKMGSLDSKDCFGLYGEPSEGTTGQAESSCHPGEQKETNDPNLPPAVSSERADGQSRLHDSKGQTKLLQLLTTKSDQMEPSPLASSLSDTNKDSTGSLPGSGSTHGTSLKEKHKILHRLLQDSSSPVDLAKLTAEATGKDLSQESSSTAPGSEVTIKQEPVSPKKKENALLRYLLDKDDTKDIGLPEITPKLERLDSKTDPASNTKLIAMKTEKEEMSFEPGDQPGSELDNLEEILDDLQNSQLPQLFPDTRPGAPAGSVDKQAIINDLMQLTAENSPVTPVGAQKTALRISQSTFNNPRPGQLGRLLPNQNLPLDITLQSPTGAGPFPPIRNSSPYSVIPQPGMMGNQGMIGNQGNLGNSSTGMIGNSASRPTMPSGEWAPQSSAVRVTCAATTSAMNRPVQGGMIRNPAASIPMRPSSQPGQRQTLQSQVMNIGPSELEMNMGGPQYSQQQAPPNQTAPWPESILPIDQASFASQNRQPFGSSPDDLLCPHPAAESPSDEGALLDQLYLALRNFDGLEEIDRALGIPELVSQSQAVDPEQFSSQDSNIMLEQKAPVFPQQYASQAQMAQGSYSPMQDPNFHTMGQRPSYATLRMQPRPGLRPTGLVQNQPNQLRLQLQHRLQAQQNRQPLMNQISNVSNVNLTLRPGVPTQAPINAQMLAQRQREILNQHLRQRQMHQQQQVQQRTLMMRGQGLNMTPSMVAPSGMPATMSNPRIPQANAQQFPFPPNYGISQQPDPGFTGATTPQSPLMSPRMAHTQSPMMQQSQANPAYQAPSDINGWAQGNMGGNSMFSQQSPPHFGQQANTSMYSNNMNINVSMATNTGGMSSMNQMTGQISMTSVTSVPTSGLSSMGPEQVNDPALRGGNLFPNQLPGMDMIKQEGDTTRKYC
row,Structure (SMILES),inhibition
1,Cc1sc(NC(=O)CCCC(=O)O)c(C(N)=O)c1-c1ccccc1,75.5% (active)
2,Cc1c(CCC(=O)N[C@@H](C)C(=O)O)c(=O)oc2c(C)c3oc4c(c3cc12)CCCC4,27.4%
3,C=CCNC(=S)NCc1ccccc1,-24.7%
4,C=CS(=O)(=O)N(Cc1nnn(Cc2ccccc2)c1Br)[C@H](C(=O)OC)C(C)C,27.4%
5,NC(=O)c1ccsc1NC(=O)COC(=O)c1ccc([N+](=O)[O-])o1,-22.5%
6,CC(C)c1nc(N2CCOCC2)c(C#N)c2c1CCC2,4.3%
7,COc1cc(NC(=O)CSc2nnc3c(C)cc4cc(C)cc(C)c4n23)c(C(=O)O)cc1OC,-11.4%
8,Cc1nc2ccccc2c2c1C(=O)N(c1ccc(C(=O)O)cc1)C2=O,-28.2%
9,Cn1cc(CN2CCN(CCO)CC2)c(-c2ccc(Oc3ccccc3)cc2)n1,7.36%
10,COC(=O)c1cnn(-c2ccc(Cl)cc2)c1/C=N/NC(N)=S,34.7%
11,COc1cc2[nH]c(=O)n(CCCCCC(=O)NCCCN3CCCC3=O)c(=O)c2cc1OC,-9.47%
12,CN(Cc1ccccc1)S(=O)(=O)c1ccc(Cl)c(C(=O)NCCCN2CCOCC2)c1,5.69%
13,COc1ccccc1/C=C/C(=O)c1cc(Br)ccc1OC(=O)c1ccco1,-2.06%
14,N#Cc1ccc(-c2ccc(OCC(=O)Nc3cccnc3)cc2)cc1,52.6% (active)
15,Cc1ccc(C(=O)OCC(=O)NC2CCCC(C)C2C)cc1S(=O)(=O)N1CCCCC1 (stereo not given),9.97%
16,CC(C)c1cc(CNC(=O)c2ccc(OC3CCN(Cc4ccccn4)CC3)cc2)on1,11.8%
17,Cc1ccc2c(c1)N(C(=O)CCC(=O)NCCCN1CCN(C)CC1)CC(C)O2 (stereo not given),-10.8%
18,Cc1cc(N)ccc1-n1nc2ccccc2n1,3.06%
19,CC(=O)c1ccc(OCCCC(=O)Nc2ccc(C)c(S(=O)(=O)N3CCCCC3)c2)cc1,-2.06%
20,Cc1cccc(C)c1NC(=O)C[n+]1cc(-c2ccccc2)n2c1CCC2,-2.7%

row,Structure (SMILES),inhibition
1,O=C(Cn1ncc2c([nH]c3ccccc32)c1=O)NCCc1ccccc1,12.2%
2,COC(=O)CCCNC(=O)CCc1nnc(-c2ccc(-c3ccccc3)cc2)o1,62.8% (active)
3,Cc1ccc2c(c1)sc(=NC(=O)c1cccs1)n2C,-3.83%
4,O=C(N/N=C/c1coc2ccc(Cl)cc2c1=O)c1ccncc1,31.4%
5,Cc1ccc(NC(=O)Cn2cccc2C2=NC(c3ccccc3)CO2)cc1C (stereo not given),-4.44%
6,CCCN1C(=O)C2C(C(=O)Nc3cccc(OC)c3)C3C=CC2(O3)C1C(=O)NC1CCCCC1 (stereo not given),-16.6%
7,CC(C)N(C(=O)[C@H]1C[C@H](CC(=O)NCCc2ccccn2)C(=O)N2CCc3c([nH]c4cc(-c5ccco5)ccc34)[C@]12C)C(C)C,-6.81%
8,CCOc1ccc(NC(=S)NC(=O)/C=C/c2ccc(OC)cc2)c([N+](=O)[O-])c1,-19.4%
9,CCOC(=O)C1=CCN(S(=O)(=O)c2ccccc2C)C1c1ccc(Cl)c(Cl)c1 (stereo not given),-14%
10,O=C(CCCN1C(=O)/C(=C/c2ccc3c(c2)OCO3)SC1=S)Nc1ccc(C(=O)O)cc1,36.2%
11,Cc1ccc(-n2c(C)c([N+](=O)[O-])c3ccc(O)cc32)cc1,47.5% (active)
12,Cc1ccc(CS(=O)(=O)c2ncc(Cl)c(C(=O)Nc3nnc(C(C)C)s3)n2)cc1,51.9% (active)
13,COc1ccccc1N1CCN(C(CNC(=O)c2ccco2)c2cccnc2)CC1 (stereo not given),-4.45%
14,CC(C)CCSc1nc(N)c(C#N)cc1C#N,17.8%
15,COc1ccc(C(C(=O)NC2CCCC2)n2c(CSCCOc3ccccc3)nc3ccccc32)cc1 (stereo not given),76.4% (active)
16,Cc1nc(SCc2cccc(C(=O)O)c2)nc2c1CCCC2,56.6% (active)
17,Cc1csc(NC(=O)CSc2ccc([N+](=O)[O-])cn2)n1,-30.9%
18,CCNC(=O)COc1ccc(/C=C2\COc3ccccc3C2=O)cc1OC,78.1% (active)
19,COc1ccc(-c2nc(-c3ccccc3)no2)c(OC)c1,53.8% (active)
20,COc1ccccc1C(C)NC(=O)C1CCN(S(=O)(=O)c2cccs2)CC1 (stereo not given),6.18%
